# Rows were chosen to be rich in hits. Some 8% of all compounds tested hit in one or more screens of this group.
# PTK2B oligo ant – blocks oligomerization of human Pyk2 in cells | z-score (the deposit names both 25 µM and 10 µM) | Q293 cells, Pyk2 FERM NanoBiT luminescence; active compounds read low | 99,000 compounds, 0.83% hits | AID 1347419;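 active = Z-score of -3 or lower, scaled per plate to the spread of control and sample wells; inactive = z-score above -3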;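 note: negative z-score means lost luminescence so less FERM oligomerization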
# PostGolgi ctrl – inhibits growth of the yeast control strain; efflux-deficient yeast background strain, growth absorbance A615, 16 h; inhibition, % at 10 µM; 98,000 compounds, 5% hits; AID 738
# PostGolgi yeast – growth inhibition of a yeast mutant, post-Golgi transport screen. post-Golgi transport phenotypic cell assay. inhibition, % at 10 µM. 98,000 compounds, 0.9% hits;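 note: yeast cells grown in 1536-well plates; yeast grown about 18 h at 30C before absorbance read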
# Cav32 inh – blocks human Cav3.2 T-type calcium channel; 100,000 compounds, 4% hits; B-score at 10 µM; AID 449739; O95180; Cav3.2-expressing cells, Fluo-4 calcium fluorescence FDSS; active compounds read low;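 active = single-dose well whose peak fluorescence ratio is a statistical outlier from its plate by either plate-standardised score or position-corrected B-score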
# Starred values were filed as active, the others as inactive; . = no result given. Cut-off read from the data, not from the text of the source, unless noted: active = inhibition above about 30%; inactive = the rest.
SMILES,PTK2B oligo ant,PostGolgi ctrl,PostGolgi yeast,Cav32 inh
O=C(NCc1ccc(F)cc1)c1cc2c(s1)CCCC2,-0.02,0,9,-6.3*
Cc1onc(-c2ccccc2Cl)c1C(=O)N1CCc2ccccc21,-1.1,34*,-2,-0.25
CCOC(=O)C1=Nc2ccccc2C1=[N+]=[N-],0.56,101*,106*,.
CC(=O)Cn1c(N2CCC(Cc3ccccc3)CC2)nc2c1c(=O)[nH]c(=O)n2C,0.1,10,-2,1.6
O=C(c1cc2cc(Br)cc(Br)c2oc1=O)N1CCCc2ccccc21,.,-7,-4,-0.28
Cc1ccc(NC(=O)COC(=O)/C(=C/c2cccs2)c2cccs2)cc1S(=O)(=O)N(C)C,-2.1,.,.,.
Cc1ccc(N(C)C(=O)N2CCN(S(=O)(=O)c3c(C)cc(C)cc3C)CC2)cc1,-2.1,24,-6,-6*
CC(Nc1cc(=O)n(C)c(=O)[nH]1)c1ccccc1 (stereo not given),-0.51,14,5,1.1
COC(=O)c1ccc(CSc2nnc(Nc3cccc(OC)c3)s2)o1,-1.1,14,-6,-0.62
Cc1noc(C)c1COC(=O)C1(c2cccc(F)c2)CCCC1,1.6,12,-4,-5*
CNc1oc(-c2cccs2)nc1C#N,1,0,-9,.
CC(C)CCNC(=O)C(c1ccncc1)N(Cc1cccs1)C(=O)Cn1nnc(-c2ccc(F)cc2)n1 (stereo not given),0.57,.,.,-7.4*
CCOC(=O)c1c(C)cccc1OCC(N)=O,1.6,7,4,0.087
C#CCN(C#N)c1nc(NCC)nc(NC(C)C)n1,-0.16,2,-8,1
C[C@@H]1CCC[C@@]2(O[C@@H](CCO)C[C@@H](O)[C@@H]2O)O1,.,.,.,0.64
COc1ccc(NC(=S)NCCC(c2ccccc2)c2ccccc2)c(OC)c1,0.71,9,5,-1.6
O=c1[nH]c(CN(CCO)CCO)nc2c1C1(CCCCC1)Cc1ccccc1-2,-1,2,-1,-11*
COc1cccc(N(C(=O)Cn2nnc(-c3ccc(C)cc3)n2)C(C(=O)NC(C)(C)C)c2c[nH]c3ccccc23)c1 (stereo not given),0.34,6,1,-5.6*
CNS(=O)(=O)c1cnccc1N1CCN(c2cccc(C(F)(F)F)c2)CC1,-2.2,28,13,0.067
COc1cc(N2C(=O)CSC23C(=O)Nc2ccccc23)cc(OC)c1OC (stereo not given),-0.88,7,4,1.2
CCN(CC)S(=O)(=O)c1ccc2[nH]cc(C(=O)NCCC3=CCCCC3)c(=O)c2c1,-2.1,-2,-3,-1.2
Cc1noc(C)c1-c1ccc2nc[nH]c(=O)c2c1,.,.,.,0.42
Cc1cccc(Nc2ccccc2C(=O)OCC(=O)N2CCOCC2)c1C,-1.8,35*,3,-0.053
O=C(CN1CCNCC1)Nc1ccc(Oc2ccccc2)cc1,-0.01,39*,5,1.2
O=C(Nc1cccnc1)c1ccc(COc2cc(Cl)ccc2Cl)o1,1.5,60*,13,-2.4
SMILES,PTK2B oligo ant,PostGolgi ctrl,PostGolgi yeast,Cav32 inh
CCOC(=O)c1c(C)[nH]c(C)c1C(=O)COC(=O)c1ccc(Cl)c(S(=O)(=O)NCc2ccccc2)c1,-1.9,24,-7,-4.1
CCCCc1nc(NCCN2CCOCC2)c(C#N)c2c1COC(C)(C)C2,0.59,102*,15,-0.48
N#Cc1nc(-c2cccs2)oc1NCCc1ccccc1,-0.22,34*,0,-3.9
C=CCn1c2ccccc2c2nnc(SCCCn3c(=O)[nH]c4ccccc43)nc21,-3.9*,26,-17,-3
O=c1cc(-c2ccc(O)c(O)c2)oc2cc(O)c(C3OC(CO)C(O)C(O)C3O)c(O)c12 (stereo not given),.,.,.,0.83
COc1ccc(-c2ccnc3nc(Sc4ncc(C(F)(F)F)cc4Cl)nn23)cc1,-0.96,40*,-7,-2.2
c1ccc(-c2nc(-n3ccnc3)nc(-n3ccnc3)n2)cc1,-1.7,11,4,0.79
CC(C)[C@H](NC(=O)c1ccccc1)C(=O)OCC(=O)N1CCc2ccccc2C1,2.9,-5,9,1.8
COc1ccc(NC(=O)CN(C)S(=O)(=O)c2ccc(Cl)cc2)cc1Cl,1.1,8,-6,-0.08
O=[N+]([O-])c1ccc(C(=Nc2cccc3ccccc23)N2CCOCC2)cc1,-3.5*,-3,-2,.
O=C(NC(NC1CCS(=O)(=O)C1)C(Cl)(Cl)Cl)c1ccc(Br)cc1 (stereo not given),-0.81,1,-1,-0.59
C=C(C)c1cccc(C(C)(C)NC(=O)N2CCCCC2CC)c1 (stereo not given),0.54,5,-10,-4.5*
O=[N+]([O-])c1ccc(N/N=C\c2cccn2-c2ccccc2)nc1,-0.53,40*,11,.
Cc1cccc2cc(CN(Cc3ccco3)C(=O)NC3CCCCC3)c(=O)[nH]c12,-1.6,41*,-3,-2.6
COCCn1c(SCC(=O)N2CCCCC2)nc2ccccc2c1=O,-0.18,10,14,0.0047
Cc1nc2ccccn2c1C(=O)NCc1ccc2c(c1)OCO2,0.93,0,21,0.32
O=C(NCCC1=CCCCC1)C1CCN(C(=O)Nc2ccccc2)CC1,0.12,-5,-7,1.4
Cc1csc(NC(=O)CSc2nnc(-c3ccoc3C)n2Cc2ccco2)n1,0.11,0,2,-0.87
Cc1ccc(-c2nnc(SCC(=O)N3CC(C)CC(C)C3)o2)cc1C (stereo not given),.,15,2,-3.3
COC(=O)CCc1c(C)[nH]c(C(=O)OCc2ccccc2)c1C,-0.18,31*,13,-3.2
COc1ccccc1-c1nnc(SCC(=O)Nc2ccc(S(N)(=O)=O)cc2)n1C,-0.37,13,4,0.59
CCOC(=O)c1nnn(CC(=O)N2N=C(c3cccc4ccccc34)CC2c2ccccc2)c1C(=O)OCC (stereo not given),0.18,.,.,-5.5*
CCOC(=O)c1cnc(-n2nc(C)cc2C)nc1Nc1ccccc1OC,.,1,5,0.52
CC(=O)/C=C\c1cn(-c2ncc(C(F)(F)F)cc2Cl)c2ccccc12,-0.55,23,-8,.
COc1ccc2nc(NC(=O)C3CCN(S(=O)(=O)c4cccs4)CC3)sc2c1,-1.3,37*,2,-1.9
SMILES,PTK2B oligo ant,PostGolgi ctrl,PostGolgi yeast,Cav32 inh
Cc1ccc(NC(=S)NNC(=O)C2CC2c2ccc(C)cc2)cc1 (stereo not given),1.6,.,.,-6.7*
CCOc1ccc(S(=O)(=O)NCCOC)cc1C,-0.01,45*,-3,0.25
CC(C)(C)c1ccc(/C([O-])=C(/C(=S)NCc2ccco2)[n+]2ccccc2)cc1,.,-3,-6,-0.98
Cc1cccc(N2CCN(C(=O)c3ccncc3)CC2)c1C,1.4,1,8,1.5
COc1ccc(Cl)cc1NC(=O)CC(C)c1ccccc1 (stereo not given),-0.36,16,5,-7.6*
Cn1c(=O)c2c(nc(CN3CCN(c4ccccc4)CC3)n2CCc2ccccc2)n(C)c1=O,0.32,.,.,-5.7*
Cc1cc(C(=O)O)c(CSCc2cc(C(=O)O)oc2C)o1,1.1,5,-14,.

# Screening data: PubChem, several laboratories
